Data as given in the supplement of paper PMC3414501.
Counter-ions that a name gives are not always drawn.

System: S. cerevisiae BY4741 (wild-type), vegetative growth in YPD
Test: growth sensitivity score (doubling time z-score vs DMSO controls); higher = slower growth, strongly negative scores also mark growth inhibition (complete suppression), active = hit call of the paper; in the data active = 2 or more and inactive = the rest
Method in brief: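 Optical density of Saccharomyces cerevisiae cultures in microtiter plates was followed every 15 min for 24 hours after seeding at an OD600 of 0.065. Eight solvent-only wells were run per experiment. Growth sensitivity scores were found by subtracting the solvent-only mean from the compound mean and dividing by the solvent-only standard deviation.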

Growth sensitivity score, active:
CCN1CCN(c2cc3c(cc2F)c(=O)c(C(=O)O)cn3C2CC2)CC1 [Enrofloxacin] (stock concentration (mM, diluted 1:100): 10) 3.15
CC(C)(C)NC(=O)[C@@H]1C[C@@H]2CCCC[C@@H]2CN1C[C@@H](O)[C@H](Cc1ccccc1)NC(=O)[C@H](CC(N)=O)NC(=O)c1ccc2ccccc2n1 [Saquinavir mesylate] (stock concentration (mM, diluted 1:100): 8.8) 2.5

Growth sensitivity score, inactive:
C[C@]12C[C@H](O)[C@H]3[C@@H](CCC4=CC(=O)CC[C@@]43C)[C@@H]1CC[C@@H]2C(=O)CO [Corticosterone] (stock concentration (mM, diluted 1:100): 10) -0.97
Cc1cccc(C)c1NC(=O)C1CCCCN1C (configuration not stated) [Mepivacaine hydrochloride] (stock concentration (mM, diluted 1:100): 10) -0.29
Cc1cc2c(s1)Nc1ccccc1N=C2N1CCN(C)CC1 [Olanzapine] (stock concentration (mM, diluted 1:100): 9.9) -0.76
CC(=O)CCCCn1c(=O)c2c(ncn2C)n(C)c1=O [Pentoxifylline] (stock concentration (mM, diluted 1:100): 10) -0.51
CN1CC(=O)N2[C@H](c3ccc4c(c3)OCO4)c3[nH]c4ccccc4c3C[C@@H]2C1=O [Tadalafil] (stock concentration (mM, diluted 1:100): 10) -1.71
